Measured values as given in PubChem BioAssay AID1159580 (chemical genetic matrix, 2015).
Where “and” joins values, the source holds several entries; their conditions need not be identical. Equal entries are not always repeated. About 2,000 (36%) of roughly 5,500 compounds were called active. About 18% were inconclusive and are not listed. No stated cut-off is given here; in the data, active means normalized growth mostly below about 0.91 (no sharp cut-off); inconclusive means no clear call, values can overlap the other calls; inactive means mostly above about 0.92. Some of the results follow.

Test: chemical genetic growth profiling, strain panel (AID 1159580);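 further: tested at 20 µM; growth read once vehicle control cultures reached saturation at 30 °C; 1 = growth at the plate median or of vehicle wells; lower values mean less growth of the strain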
Details: growth OD
[1] = S. cerevisiae deletion strains, locus YAL013W, strain DEP1, hits give low values
[2] = S. cerevisiae deletion strains, locus YBR229C, strain ROT2, hits give low values
[3] = S. cerevisiae deletion strains, locus YDL101C, strain DUN1, hits give low values
[4] = S. cerevisiae deletion strains, locus YDR150W, strain NUM1, hits give low values
[5] = S. cerevisiae deletion strains, locus YEL061C, strain CIN8, hits give low values
[6] = S. cerevisiae deletion strains, locus YGR078C, strain PAC10, hits give low values
[7] = S. cerevisiae deletion strains, locus YGR229C, strain SMI1, hits give low values
[8] = S. cerevisiae deletion strains, locus YHR030C, strain SLT2, hits give low values
[9] = S. cerevisiae deletion strains, locus YJR043C, strain POL32, hits give low values
[10] = S. cerevisiae deletion strains, locus YJR075W, strain HOC1, hits give low values
[11] = S. cerevisiae deletion strains, locus YLR039C, strain RIC1, hits give low values
[12] = S. cerevisiae deletion strains, locus YLR262C, strain YPT6, hits give low values
[13] = S. cerevisiae deletion strains, locus YMR263W, strain SAP30, hits give low values
[14] = S. cerevisiae deletion strains, locus YNL153C, strain GIM3, hits give low values
[15] = S. cerevisiae deletion strains, locus YNL322C, strain KRE1, hits give low values
[16] = S. cerevisiae deletion strains, locus YOL006C, strain TOP1, hits give low values
[17] = S. cerevisiae deletion strains, locus YPL055C, strain LGE1, hits give low values
[18] = S. cerevisiae deletion strains, locus YPL241C, strain CIN2, hits give low values
[19] = S. cerevisiae deletion strains, locus YAL040C, strain CLN3, hits give low values
[20] = S. cerevisiae deletion strains, locus YCL061C, strain MRC1 (second series), hits give low values
[21] = S. cerevisiae deletion strains, locus YDR363W, strain ESC2, hits give low values
[22] = S. cerevisiae deletion strains, locus YER002W, strain NOP16, hits give low values
[23] = S. cerevisiae deletion strains, locus YMR307W, strain GAS1, hits give low values
[24] = S. cerevisiae deletion strains, locus YNL175C, strain NOP13, hits give low values
[25] = S. cerevisiae deletion strains, locus YNL197C, strain WHI3, hits give low values
[26] = S. cerevisiae deletion strains, locus YNL224C, strain SQS1, hits give low values
[27] = S. cerevisiae deletion strains, locus YOR083W, strain WHI5 (second series), hits give low values
[28] = S. cerevisiae deletion strains, locus YHR079C, strain IRE1, hits give low values
[29] = S. cerevisiae deletion strains, locus YJL095W, strain BCK1, hits give low values
[30] = S. cerevisiae deletion strains, locus YJR066W, strain TOR1, hits give low values
[31] = S. cerevisiae deletion strains, locus YLR113W, strain HOG1, hits give low values
[32] = S. cerevisiae deletion strains, locus YNL183C, strain NPR1, hits give low values
[33] = S. cerevisiae deletion strains, locus YOR231W, strain MKK1, hits give low values
[34] = S. cerevisiae deletion strains, locus YPL256C, strain CLN2, hits give low values

Measured: normalized growth

CCN(CC)C(=O)c1[nH]c(C)c(C)c1C
inactive: [1] 1.01 | [2] 1 | S. cerevisiae deletion strains, locus YCL061C, strain MRC1, hits give low values 1.01 | [3] 0.994 | [4] 1.01 | [5] 0.985 | [6] 1.01 | [7] 1.02 | [8] 1 | S. cerevisiae deletion strains, locus YHR087W, strain rtc3, hits give low values 0.998 | [9] 0.997 | [10] 1.01 | [11] 1.02 | S. cerevisiae deletion strains, locus YLR058C, strain SHM2 (second series), hits give low values 1.01 | S. cerevisiae deletion strains, locus YLR085C, strain ARP6, hits give low values 1.03 | [12] 0.995 | S. cerevisiae deletion strains, locus YML094W, strain GIM5, hits give low values 1.02 | S. cerevisiae deletion strains, locus YMR219W, strain ESC1, hits give low values 1.02 | [13] 1.01 | [14] 1 | S. cerevisiae deletion strains, locus YNL298W, strain CLA4 (second series), hits give low values 1.01 | [15] 0.985 | S. cerevisiae deletion strains, locus YNR030W, strain Alg12, hits give low values 1 | [16] 1.04 | [17] 1.02 | [18] 0.994 | S. cerevisiae deletion strains, locus YPR135W, strain CTF4, hits give low values 1.06

COC(=O)[C@@H]1[C@H]2C[C@H]3c4[nH]c5ccccc5c4CCN3C[C@@H]2CC[C@@H]1O
inactive: [1] 0.98 | [19] 1.03 | [20] 0.99 | [4] 1.01 | [21] 0.981 | [22] 1 | [6] 0.987 | [10] 0.98 | [13] 0.987 | [23] 1 | [24] 1 | [25] 0.984 | [26] 0.981 | [15] 0.952 | [27] 0.975 | [17] 0.983

O=C(O)Cc1cnc[nH]1
inactive: [1] 1.04 | [19] 1.04 | [20] 1.02 | [4] 1.04 | [21] 1.02 | [22] 1.01 | [8] 0.992 | [28] 1.01 | [29] 1 | [30] 0.985 | [31] 1 | [14] 1.03 | [24] 1 | [32] 0.938 | [25] 1.01 | [26] 1 | [15] 1.02 | [27] 1.01 | [33] 1 | [18] 1.01 | [34] 1

CC12CCC3c4ccc(OC(=O)c5ccccc5)cc4CCC3C1CCC2O (stereo unspecified)
inactive: S. cerevisiae deletion strains, locus YBR021W, strain FUR4, hits give low values 1.06 | [2] 1 | S. cerevisiae deletion strains, locus YCL029C, strain bik1, hits give low values 1 | S. cerevisiae deletion strains, locus YDL035C, strain GPR1, hits give low values 1 | S. cerevisiae deletion strains, locus YDL074C, strain BRE1, hits give low values 0.981 | [3] 0.992 | S. cerevisiae deletion strains, locus YDL134C, strain PPH21, hits give low values 1 | S. cerevisiae deletion strains, locus YDL185W, strain tfp1, hits give low values 0.999 | S. cerevisiae deletion strains, locus YDL192W, strain arf1, hits give low values 0.995 | S. cerevisiae deletion strains, locus YDR101C, strain arx1, hits give low values 0.99 | S. cerevisiae deletion strains, locus YDR162C, strain NBP2, hits give low values 1.02 | S. cerevisiae deletion strains, locus YDR318W, strain mcm21, hits give low values 0.99 | S. cerevisiae deletion strains, locus YDR388W, hits give low values 0.993 | S. cerevisiae deletion strains, locus YDR502C, strain sam2, hits give low values 1 | [5] 1.01 | S. cerevisiae deletion strains, locus YER110C, hits give low values 1 | S. cerevisiae deletion strains, locus YER155C, strain BEM2, hits give low values 1.01 | S. cerevisiae deletion strains, locus YER167W, strain BCK2, hits give low values 1 | S. cerevisiae deletion strains, locus YGL078C, strain dbp3, hits give low values 1 | S. cerevisiae deletion strains, locus YGL086W, strain mad1, hits give low values 1 | S. cerevisiae deletion strains, locus YGL248W, strain PDE1, hits give low values 0.992 | S. cerevisiae deletion strains, locus YGR135W, strain pre9, hits give low values 0.997 | [7] 1.02 | S. cerevisiae deletion strains, locus YGR252W, strain gcn5, hits give low values 1 | [8] 1.01 and 1.03 | S. cerevisiae deletion strains, locus YHR079C, strain IRE1 (second series), hits give low values 1 | [28] 1.05 | S. cerevisiae deletion strains, locus YHR094C, strain hxt1, hits give low values 0.995 | S. cerevisiae deletion strains, locus YHR129C, strain ARP1, hits give low values 1 | S. cerevisiae deletion strains, locus YHR200W, strain rpn10, hits give low values 1 | S. cerevisiae deletion strains, locus YIL066C, strain RNR3, hits give low values 1 | S. cerevisiae deletion strains, locus YIL073C, strain SPO22, hits give low values 1.03 | S. cerevisiae deletion strains, locus YIL125W, strain kgd1, hits give low values 0.994 | S. cerevisiae deletion strains, locus YIR030C, strain dcg1, hits give low values 0.997 | [29] 0.958 and 1.01 | S. cerevisiae deletion strains, locus YJL134W, strain LCB3, hits give low values 1.01 | S. cerevisiae deletion strains, locus YJL168C, strain set2, hits give low values 0.989 | S. cerevisiae deletion strains, locus YJL187C, strain SWE1 (second series), hits give low values 1 | [9] 1.01 | [30] 0.963 | [10] 1.01 | S. cerevisiae deletion strains, locus YKL009W, strain mrt4, hits give low values 1 | S. cerevisiae deletion strains, locus YKL068W, hits give low values 1.01 | S. cerevisiae deletion strains, locus YKL085W, strain MDH1 (second series), hits give low values 1 | S. cerevisiae deletion strains, locus YKL085W, strain MDH1, hits give low values 1 | S. cerevisiae deletion strains, locus YKL190W, strain CNB1, hits give low values 1.01 | S. cerevisiae deletion strains, locus YKR001C, strain vps1, hits give low values 0.945 | [11] 0.755 | S. cerevisiae deletion strains, locus YLR058C, strain SHM2, hits give low values 1.01 | S. cerevisiae deletion strains, locus YLR102C, strain apc9, hits give low values 0.991 | [31] 1.02 | S. cerevisiae deletion strains, locus YLR268W, strain sec22, hits give low values 1 | S. cerevisiae deletion strains, locus YLR330W, strain CHS5, hits give low values 1.02 | S. cerevisiae deletion strains, locus YLR342W, strain FKS1 (second series), hits give low values 0.999 | S. cerevisiae deletion strains, locus YLR371W, strain rom2, hits give low values 0.995 | S. cerevisiae deletion strains, locus YLR418C, strain cdc73, hits give low values 0.949 | S. cerevisiae deletion strains, locus YML016C, strain PPZ1, hits give low values 1.01 | S. cerevisiae deletion strains, locus YML032C, strain rad52, hits give low values 0.992 | S. cerevisiae deletion strains, locus YML124C, strain tub3, hits give low values 0.999 | S. cerevisiae deletion strains, locus YMR078C, strain ctf18, hits give low values 0.988 | S. cerevisiae deletion strains, locus YMR223W, strain ubp8, hits give low values 1 | [13] 1.01 | [23] 1.22 | S. cerevisiae deletion strains, locus YNL067W, strain RPL9B, hits give low values 1.01 | S. cerevisiae deletion strains, locus YNL128W, strain TEP1, hits give low values 1.04 | [14] 0.997 | [32] 0.934 | S. cerevisiae deletion strains, locus YNL233W, strain BNI4, hits give low values 0.97 | S. cerevisiae deletion strains, locus YNL250W, strain rad50, hits give low values 1 | S. cerevisiae deletion strains, locus YNL271C, strain bni1, hits give low values 0.992 | S. cerevisiae deletion strains, locus YNL298W, strain CLA4, hits give low values 0.993 | S. cerevisiae deletion strains, locus YNL307C, strain MCK1, hits give low values 0.926 | S. cerevisiae deletion strains, locus YNR052C, strain pop2, hits give low values 1 | [16] 0.921 | S. cerevisiae deletion strains, locus YOL012C, strain htz1 0.873 | S. cerevisiae deletion strains, locus YOL147C, strain pex11, hits give low values 1 | S. cerevisiae deletion strains, locus YOR061W, strain CKA2, hits give low values 1 | S. cerevisiae deletion strains, locus YOR069W, strain VPS5, hits give low values 1.01 | S. cerevisiae deletion strains, locus YOR136W, strain idh2, hits give low values 1 | S. cerevisiae deletion strains, locus YOR144C, strain elg1, hits give low values 1 | S. cerevisiae deletion strains, locus YOR184W, strain ser1, hits give low values 0.974 | [33] 1.03 | S. cerevisiae deletion strains, locus YOR316C, strain cot1, hits give low values 0.992 | [17] 1 | [34] 1.06 | S. cerevisiae deletion strains, locus YPR119W, strain clb2, hits give low values 0.994 | S. cerevisiae deletion strains, locus YPR141C, strain kar3, hits give low values 1 | S. cerevisiae deletion strains, locus YPR163C, strain tif3, hits give low values 1.01 | S. cerevisiae deletion strains, locus YPR167C, strain met16, hits give low values 1 | S. cerevisiae deletion strains, strain wtn01, hits give low values 0.996 | S. cerevisiae strains, strain wild type, hits give low values 1
active: [12] 0.606
